Bioassay records: PubChem, National Center for Advancing Translational Sciences (NCATS)
PNC assembly inh: blocks assembly of the perinucleolar compartment; PC3M PTB-GFP, PNC prevalence imaging, 16 h; stronger effect = lower value; 3.1% of 140,000 active; activity change (PNC), negative = inhibition, % at 10 µM; AID 2417;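 active = readout at or below -70, meaning at least 70% loss of cells showing the perinucleolar compartment, a nuclear body marking cancer cells; inconclusive = readout between -30 and a set limit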;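 also: plate controls were DMSO wells for no effect and camptothecin positive control wells for full effect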
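PC3M cells stably expressing PTB-GFP, 750–1000 cells/well, treated 16 h at 37 °C with compound (23 nl of library stock), in duplicate. After paraformaldehyde fixation and Hoechst stain, imaged at 20x; PNC prevalence scored by image analysis.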
ALDH1A1 inh: inhibitors of human aldehyde dehydrogenase 1A1; Purified ALDH1A1, NADH fluorescence, propionaldehyde substrate; Potency, µM (highest dose often 75.3 µM), inactives show at the highest dose activity, negative = inhibition, hits mostly inhibitors; 7.3% of 220,000 active;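 also: potency is read from the fitted curve at half-maximal effect; plate controls were no enzyme wells and a reference inhibitor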
12-hLO inh: blocks human 12-lipoxygenase activity; P18054; purified 12-hLO, xylenol orange hydroperoxide absorbance; Potency, µM (highest dose often 57.1 µM), inactives show at the highest dose activity change, negative = inhibition, actives largely listed as inhibitors; 0.12% of 150,000 active; AID 1452; active = well fitted inhibition curve with a large enough effect; inconclusive = small, poorly fitted or top-dose-only effect; also: potency is read from the fitted curve at half-maximal effect; nearly all actives have a fitted effect of over 55% in size
Target sequence (P18054 whole entry, looked up): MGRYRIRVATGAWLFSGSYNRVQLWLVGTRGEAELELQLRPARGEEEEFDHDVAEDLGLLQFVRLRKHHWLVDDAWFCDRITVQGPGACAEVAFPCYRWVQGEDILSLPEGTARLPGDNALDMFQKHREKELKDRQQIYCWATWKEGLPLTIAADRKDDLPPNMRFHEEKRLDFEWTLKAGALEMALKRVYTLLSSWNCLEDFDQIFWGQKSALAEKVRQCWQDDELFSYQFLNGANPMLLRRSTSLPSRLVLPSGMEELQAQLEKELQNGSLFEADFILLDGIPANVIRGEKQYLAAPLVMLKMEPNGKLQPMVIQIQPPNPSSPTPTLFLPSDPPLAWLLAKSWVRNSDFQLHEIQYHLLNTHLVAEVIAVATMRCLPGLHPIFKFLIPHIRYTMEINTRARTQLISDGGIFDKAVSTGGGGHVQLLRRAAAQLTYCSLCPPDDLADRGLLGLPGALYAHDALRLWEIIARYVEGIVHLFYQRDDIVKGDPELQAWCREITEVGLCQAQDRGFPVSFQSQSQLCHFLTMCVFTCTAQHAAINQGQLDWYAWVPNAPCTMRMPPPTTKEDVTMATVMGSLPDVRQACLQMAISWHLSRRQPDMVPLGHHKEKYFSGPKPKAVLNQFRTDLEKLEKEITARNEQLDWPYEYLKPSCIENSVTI
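Xylenol orange chromogenic assay: hydroperoxide from 12hLO oxidises Fe(II), giving red-shifted Fe(III)-XO absorbance. Conditions: 150 nM enzyme, 40 uM arachidonic acid, 25 mM Hepes pH 7.0, 0.01% Triton X-100, 30 min, room temperature.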
HPGD block: inhibitors of human 15-hydroxyprostaglandin dehydrogenase (HPGD); purified HPGD, NADH fluorescence kinetic, PGE2 substrate; Potency, µM, for inactives: at the top dose activity change, negative = inhibition, most hits filed as inhibitors; 4.3% of 150,000 active; AID 894; also: potency is read from the fitted curve at half-maximal effect
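20 nM HPGD preincubated 15 min at room temperature with compound in 50 mM Tris-HCl pH 8, 0.01% Tween 20. Started with 1 mM NAD+ and 30 uM prostaglandin E2; NADH fluorescence (360/450 nm) read 5 times over 30-s intervals, last minus first.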
Lamin A splicing: modulators of lamin A splicing | HeLa LMNA splicing GFP/RFP minigene ratio, 48 h | 0.01% of 200,000 active | Potency, µM (highest dose often 46.1 µM), inactives show top-dose ratio change, negative = inhibition, hits mostly inhibitors | AID 1487; active = well fitted inhibition curve with a large enough effect in the signal ratio, with a control signal flat, not every such curve was filed as active; inconclusive = small, poorly fitted or top-dose-only effect, or effect the other way, or a change in a side signal; the % refers to the signal ratio; also: potency is read from the fitted curve at half-maximal effect
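S3 HeLa stable clones carrying a lamin A-EGFP splicing minigene plus DsRed2 were seeded at 600 cells/well in Opti-MEM with 2% FBS, pin-dosed and incubated 48 h at 37°C. Acumen cytometry (488 nm) gave the GFP/RFP total-intensity ratio.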
* hit, by the source's call; ? = inconclusive; nt = no result shown; [ ] = remark or other dose. Only some compounds are listed: those with a hit (about 10% of all), similar ones and a draw of the others. Unless noted, calls follow the shape of the dose curve; as a rule, active = well fitted inhibition curve with a large enough effect (not every such curve was filed as active); inconclusive = small, poorly fitted or top-dose-only effect, or another doubt; inactive = no such curve, though single readings can be large or run the other way. Unless noted, % is scaled to controls: 0 for no effect and ±100 for the full control effect.

SMILES | PNC assembly inh | ALDH1A1 inh | 12-hLO inh | HPGD block | Lamin A splicing
N/N=C1/c2ccccc2N[C@H]1OC(=O)Nc1cccc(Cl)c1 | nt | 23%[13.5 µM] | -3%[11.4 µM] | -5% | nt
CC(C)OC(=O)c1c(NC(=O)Cn2cnc([N+](=O)[O-])n2)sc2c1CCCC2 | ? | 13µM* | 0% | -27% | -6%
COc1ccccc1-c1nc2s/c(=C\c3cccs3)c(=O)n2n1 | -17 | -13% | -7% | -8% | -17%
COc1cc(CC(=O)OCC(=O)Nc2ccc(S(=O)(=O)N3CCCC3)cc2)cc(OC)c1OC | -24 | 20µM* | -4% | -3% | -2%
COC(=O)Cn1c(=NC(=O)c2ccc(Cl)s2)sc2cc(C)ccc21 | -119* | ? | 3% | ? | -11%
CCC/C=C(\CCC)C(NC(=O)c1ccco1)c1ccc(C(=O)OC)cc1 (configuration not stated) | nt | -14% | 1% | -18% | nt
Cn1c(O)c(N=NC(=O)c2ccccc2O)c2ccccc21 | nt | 1% | nt | nt | -3%[46 µM]
Clc1ccccc1Cn1nnc(-c2ccccc2)n1 | nt | -3% | nt | nt | nt
O=C(COC(=O)c1ccc2ncsc2c1)Nc1ncc(Cl)cc1Cl | -95* | -10% | -2% | -8% | -9%
O=C1CC(c2ccccc2)=Nc2ccccc2N1 | -10 | ? | -1% | -10% | 4%
O=S(=O)(Nc1ccc(S(=O)(=O)N2CCCCC2)cc1)c1cccs1 | -102* | 13µM* | -4% | 9% | -13%
O=C(Nc1ccc(O)c(C(=O)O)c1)c1ccc2c(c1)C(=O)N(CC1CCCO1)C2=O (configuration not stated) | -1 | 10µM* | -3% | -27% | -6%
Nn1c(Cc2ccccc2F)nnc1SCC(=O)N1CC(=O)Nc2ccccc21 | -100* | 4% | 2% | -17% | -19%
COc1ccc(C2C(C(=O)c3ccco3)=C(O)C(=O)N2CCOCCO)cc1OC (configuration not stated) | 25 | 20µM* | -15% | -24% | 17%
CN(C)c1ncc2nc(CCc3ccccc3)c(=O)n(CCC#N)c2n1 | nt | ? | nt | nt | -23%
O=C1CC(N2CCCCCC2)C(=O)N1c1ccc2c(c1)OCO2 (configuration not stated) | 36 | 5µM* | -1% | -16% | -11%
COc1ccccc1CC(=N)N1C[C@@H]2C(=O)CCC(c3ccccc3)(c3ccccc3)[C@@H]2C1 | nt | -15% | -1% | 2% | nt
Cc1cc(/C=C2\SC(=Nc3ccccc3)NC2=O)c(C)n1-c1ccc(S(N)(=O)=O)cc1 | -30 | 28µM* | -17% | -18% | ?
COC(=O)c1cc(Cl)c(NC(=O)C(C)C)cc1OC | nt | 8% | nt | nt | 16%[46 µM]
CN1CCc2nc(SCc3ccc(C(C)(C)C)cc3)c(C#N)cc2C1 | 93 | 0% | 0% | 28µM* | 4%
CCNc1ccccc(C(=O)/C=C/c2ccc3c(c2)OCO3)c1=O | -28 | 10µM* | ? | 18µM* | -2%
Oc1ccccc1-c1cc(-c2ccccc2)no1 | ? | 4% | 3% | 1.6µM* | 1%
Cc1nc(-c2ccc(S(=O)(=O)N(Cc3ccccc3)C(C)C)cc2)co1 | nt | nt | nt | nt | 1%[46 µM]
O=C(CSc1nc(=O)n(Cc2ccccn2)c2c1CCC2)Nc1ccccc1 | nt | nt | nt | nt | 9%[46 µM]
C/C(=C\CO)CCO | nt | 1% | nt | -5% | nt
SMILES | PNC assembly inh | ALDH1A1 inh | 12-hLO inh | HPGD block | Lamin A splicing
COc1ccccc1-c1cc(NC(=O)COc2ccccc2Cl)n(-c2ccccc2)n1 | nt | nt | nt | nt | 19%[46 µM]
c1cnc2c(-c3nccc4c3[nH]c3ccccc34)cccc2c1 | nt | -4% | nt | -10% | nt
Cc1ccc(C(=O)NC(=S)NCCCN2CCOCC2)cc1 | nt | -2% | nt | nt | ?
CCn1nc(CC(=O)Nc2nnc(CC(=O)N3CCCCC3)s2)c2ccccc2c1=O | -28 | -7% | -2% | 22µM* | 2%
Cc1ccc(S(=O)(=O)NCC(=O)N(CCc2ccccc2)CC(=O)NCc2ccco2)cc1 | -16 | 28µM* | -10% | -6% | 10%
CC(=O)Oc1oc(-c2ccccc2)nc1C=Nc1ccc(N(C)C)cc1 | nt | 0.56µM* | nt | nt | nt
COc1ccc(C2=C(SC)CC2=NC(C)(C)C)cc1 | ? | 18µM* | -3% | -6% | 2%
CC(C)(C)NC(=O)c1ccc2c(c1)C(=O)N(C1CCCCC1)C2=O | -21 | 2.8µM* | -1% | -2% | -8%
COc1ccc(-c2cccc(NS(=O)(=O)c3ccc(C)s3)c2)nn1 | nt | nt | nt | nt | -11%[46 µM]
COc1cc(C(=O)N2CCN(C(=O)COc3ccc4ccccc4c3)CC2)cc(OC)c1OC | -20 | ? | -1% | -9% | -6%
CCOC(=O)C1=C(C)C(c2ccccc2OC)NC(=O)N1 (configuration not stated) | 5 | -14% | 2% | -23% | -2%
CCOC(=O)C1(CCOc2ccccc2)CCN(Cc2ccc(C)o2)CC1 | nt | 18µM* | nt | nt | nt
N#Cc1cc(-c2ccccc2)nn1-c1ccccc1 | 2 | 22µM* | -14% | 13µM* | 14%
CCN(CC(=O)N1CCN(C)CC1)S(=O)(=O)c1ccc(Cl)cc1 | -107* | 9% | 4% | -8% | 0%
O=C(c1ccc(Cl)cc1)N1CCN(C(=O)c2ccco2)CC1 | -100* | 25µM* | 0% | -5% | -4%
CS[C@]12C(=O)C[C@]3(C)[C@@H](CC[C@@]3(O)C(=O)CO)[C@@H]1CCC1=CC(=O)CC[C@]12C | nt | -11%[13.5 µM] | 1%[11.4 µM] | -3% | nt
CCCC(=O)Nc1nc2c(OC)ccc(OC)c2s1 | 22 | 16µM* | -4% | -16% | -2%
COc1ccc(N=C2NC(=O)/C(=C\C=C\c3ccccc3)S2)cc1 | nt | 7% | nt | nt | 26%[46 µM]
CN(C)CCCC(=O)c1ccc2c(c1)OCO2 | 11 | -4% | 5% | -16% | -10%
F[Si-2](F)(F)(F)(F)F | nt | nt | nt | nt | 3%
COc1ccccc1CNC(=O)c1cc(Sc2cccc(Cl)c2)nc2ccccc12 | nt | nt | nt | nt | -29%[46 µM]
COc1ccc(OC)c(/C=C/C(=O)OCC(=O)Nc2ccc(Cl)c(S(=O)(=O)N(C)C)c2)c1 | nt | ? | nt | nt | -11%[46 µM]
O=C(c1nnsc1S(=O)(=O)c1ccc(Cl)cc1)N1CCOCC1 | nt | 2.8µM* | nt | nt | ?
Cn1ccc(=S)c2ccccc21 | nt | 7.1µM* | nt | nt | -7%[9.22 µM]
O=C(NCc1n[nH]c(=S)n1-c1ccccc1)c1ccc(S(=O)(=O)N2CCCCC2)cc1 | nt | 11µM* | nt | nt | nt
SMILES | PNC assembly inh | ALDH1A1 inh | 12-hLO inh | HPGD block | Lamin A splicing
COc1ccc(NC(=O)C2C3C=CC(C3)C2C(=O)NCc2ccco2)cc1 (configuration not stated) | 11 | -15% | -1% | 25µM* | 8%
CC(C)CC(=O)NC(=S)Nc1ccccc1C(=O)Nc1ccccc1 | 7 | 10µM* | -5% | -15% | 4%
COC(=O)[C@@]1(Cc2ccc(OC)cc2)[C@H]2c3cc(C(=O)N4CCCC4)n(CCc4ccc(O)c(OC)c4)c3C[C@H]2CN1C(=O)c1ccccc1 | nt | 0% | -22% | -5% | nt
COc1ccc(/C=C/C(=O)Nc2ccc(OC)cc2[N+](=O)[O-])cc1 | -11 | 9% | 2% | -4% | -11%
Cc1ccc(NC(=O)COC(=O)[C@H](C)NC(N)=O)c(C)c1 | nt | -3% | nt | nt | 1%[46 µM]
CCOC(=O)c1sc(NC(=O)CCN2CCC(C)CC2)c(C(=O)OCC)c1C | nt | 2.5µM* | nt | nt | ?
O=C(OCC(=O)N1CCN(C(=O)c2ccco2)CC1)c1cc(S(=O)(=O)Nc2ccc(Cl)cc2)ccc1O | nt | 14µM* | nt | nt | 4%[46 µM]
O=C(Nc1ccc(NC(=O)C23CC4CC(CC(C4)C2)C3)cn1)c1ccco1 | -5 | ? | 9% | -12% | -5%
C/C(CCC(=O)OC[C@@H]1O[C@H](C#Cc2ccccc2)C=C[C@@H]1Oc1ccc(C)cc1)=N/OC[C@@H](C)[C@H](OCc1ccccc1)C(C)C | nt | -1%[13.5 µM] | nt | nt | nt
